The values below come from PubChem BioAssay (Tox21).

Structures are written as SMILES. Active and inactive are the calls of the source. Where a call stands in place of a potency, no number is given. Calls follow the shape of the full dose curve.
Potency is read from the fitted curve at half-maximal effect.

The nature of this assay: qHTS assay to identify small molecule agonists of the sonic hedgehog signaling (Shh) pathway (AID 1259368). Also: nearly all actives have a fitted effect of over 15% in size. Conditions: NIH/3T3 Gli1-Luc reporter, luciferase, 24 h; series mostly up to 92.4 µM. The text has this:
National Center for Advancing Translational Sciences [NCATS]
NIH Chemical Genomics Center [NCGC]
U.S. Environmental Protection Agency [EPA]
National Institutes of Environmental Health Sciences [NIEHS]
National Toxicology Program [NTP]
The sonic hedgehog (Shh) pathway is essential for normal embryonic development. Dysregulation of the Shh pathway can cause severe developmental defects in organs. Therefore chemicals that interfere with the pathway are potential developmental toxicants. A cell line designated 3T3Gli1-Luc (DMB/OARSA/CFSAN/FDA, Laurel, MD), a NIH/3T3 derived clone containing stably integrated Gli1-Luc reporter is used to detect chemical interference of the Shh pathway, by changes in the expression of the firefly Luc gene under the control of the Gli1 transcriptional response element. This cell line was used to screen Tox21 libraries for identifying and prioritizing the potential developmental toxicants that interfere Shh pathway.
3T3 Gli1-Luc cells were dispensed at 2,000 per well in 5uL of culture medium into white solid bottom 1536-well plates (Greiner Bio-One, Monroe, NC) using a Multidrop Combi (Thermo Scientific, Waltham, MA) dispenser. The assay plates were incubated at 37 C and 5% CO2 for 4hr, and then 23nL of compounds dissolved in DMSO and positive control were transferred using a Pintool station (Wako, San Diego, CA). The assay plates were incubated at 37C and 5% CO2 for 24hr. For luciferase read, 4uL of Amplite Luciferase reporter gene assay reagent (AAT Bioquest, Inc. Sunnyvale, CA) was added to each well of the assay plates using Flying Reagent Dispenser (FRD, Aurora Discovery, San Diego, CA) and incubated at room temperature for 30min. The luminescence signal was measured using a ViewLux plate reader (Perkin Elmer, Shelton, CT).
(qHTS replaces the single test concentration by a dilution series.)
Regarding `O=C1N(c2ccccc2)c2ccccc2C1(Cc1ccncc1)Cc1ccncc1`, the Potency result is “inactive”.

With `O=C(Cl)c1cccc([N+](=O)[O-])c1`, the Potency entry was “inactive”.

Take `O=C(CC(=O)C(F)(F)F)c1ccccc1`: the Potency result was “inactive”.

Regarding `CCC1(C)NC(=O)NC1=O` (stereo not given), the Potency entry is “inactive”.

Consider `CC(=O)N[C@@H](CC(C)C)C(=O)O`, for which the Potency entry is “inactive”.

With `CC(C)OC(C)C`, the Potency result was “inactive”.

As for `CC1=C(CC(=O)O)c2cc(F)ccc2/C1=C\c1ccc(S(C)(=O)=O)cc1`, the Potency entry was “inactive”.

For the compound `OCCN1CCN(CCO)CC1`, the Potency result is “inactive”.

On to `NC/C=C/C(=O)O`, for which the Potency result is “inactive”.

On to `CNCCC(Oc1ccccc1OC)c1ccccc1` (stereo not given), for which the Potency result was “inactive”.

As for `Cc1cn([C@@H]2O[C@H](CO)[C@@H](O)[C@@H]2F)c(=O)[nH]c1=O`, the Potency result was “inactive”.

As to `OCCN(CCO)c1ccccc1`, the Potency entry is “inactive”.

Turning to `CC1=CC(=O)CC(C)(C)C1=O`, the Potency result is “inactive”.

As to `COc1cc(C)ccc1C(C)C`, the Potency entry was “inactive”.

Take `CC1=C2[C@H](/C=C(\C)C(=O)O)CC[C@@H](C)[C@H]2CC1`: the Potency result is “inactive”.

For the compound `CC(C)(C)c1ccc(OC(=O)c2ccccc2O)cc1`, the Potency result is “inactive”.

For `CN1CCN(C2=Nc3cc(F)ccc3Cc3ccccc32)CC1`, the Potency result was “inactive”.

On to `CCOC(=O)C(Br)c1ccccc1` (stereo not given), for which the Potency result was “inactive”.

`CCN(CC)C(=O)N(CC)CC`: the Potency entry is “inactive”.

For the compound `FC(F)(F)c1ccccc1`, the Potency result was “inactive”.

As to `OCc1ccccc1O`, the Potency result was “inactive”.

As for `CCCCNc1cc(C(=O)O)cc(S(N)(=O)=O)c1Oc1ccccc1`, the Potency result is “inactive”.

As for `CC1=NN(c2cc(Cl)c(S(=O)(=O)O)cc2Cl)C(=O)C1N=Nc1ccc(S(=O)(=O)O)cc1` (stereo not given), the Potency result was “inactive”.

For the compound `CC(C)C(=O)OC/C=C/c1ccccc1`, the Potency result is “inactive”.

Consider `CO[Si](C)(C)OC`, for which the Potency entry was “inactive”.

In the case of `Cc1c[nH]c(=S)[nH]c1=O`, the Potency result is “inactive”.

On to `CCCCCCCCCCCCOCCOS(=O)(=O)O`, for which the Potency result was “inactive”.

`CCCCNc1ccc(C(=O)OCCN(CC)CC)cc1`: the Potency result was “inactive”.

Turning to `CCCOCCC`, the Potency result is “inactive”.

As for `CC1(C)S[C@@H]2[C@H](NC(=O)C(C(=O)O)c3ccccc3)C(=O)N2[C@H]1C(=O)O` (stereo not given in full), the Potency entry is “inactive”.

On to `CC1(C)O[C@@H]2C[C@H]3[C@@H]4CCC5=CC(=O)CC[C@]5(C)[C@@]4(F)[C@@H](O)C[C@]3(C)[C@]2(C(=O)CCl)O1`, for which the Potency is 13.3 µM (active).

Take `C1CCOC1`: the Potency entry was “inactive”.

With `FC(F)(F)C(Cl)(Cl)Cl`, the Potency entry is “inactive”.

On to `CCCCC1CCC(=O)O1` (stereo not given), for which the Potency result is “inactive”.

Turning to `CCCCC(=O)O[C@]1(C(=O)CO)[C@H](C)C[C@H]2[C@@H]3CCC4=CC(=O)C=C[C@]4(C)[C@@]3(F)[C@@H](O)C[C@@]21C`, the Potency result was “inactive”.

On to `CS(=O)(=O)c1ccc([C@@H](O)[C@@H](CF)NC(=O)C(Cl)Cl)cc1`, for which the Potency entry was “inactive”.

Take `Clc1cccc(-c2cc(Cl)cc(Cl)c2)c1`: the Potency entry is “inactive”.

For the compound `Cc1cc(NS(=O)(=O)c2ccc(N)cc2)nc(C)n1`, the Potency entry was “inactive”.

Turning to `CCOc1ccc(OCC)c(Cl)c1`, the Potency entry was “inactive”.

With `Cc1nc(N)nc(N)c1-c1ccc(Cl)c(Cl)c1`, the Potency result is “inactive”.
